Assay results taken from PubChem BioAssay (EPA / NIEHS).
Several values for one entry are separate records, joined by “and”; a condition that tells them apart may be missing. Equal values may be shown once. Records with an inconclusive call do not appear. Some compounds were tested as several samples or in several runs, with calls that do not always agree. Activity calls are given as the source filed them. How the source made its calls, unless noted: active means hit-call score of the fitted dose curve at least 0.9, where 1 is the maximum; inactive means score below 0.9.

Assays:
[1] = read-out: Interleukin-8 (IL8), CXCL8 (gene 3576); test: BSK_3C_IL8: BioMAP Diversity Plus: 3C Assay for Interleukin-8 (IL8) Biomarker Activity (AID 2283020); settings: primary human endothelial cells (HUVEC); actives raise or lower the signal
How it was run: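 Human vascular endothelial cells (umbilical vein) in the 3C system; IL-8 level detected by ELISA at 24 h post-dose, with DMSO as baseline.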

[2] = target: human Vitamin D Receptor (VDR), VDR (gene 7421) (UniProt P11473); test: ATG_VDR_TRANS: Attagene TRANS-FACTORIAL HepG2 Assay for human Vitamin D Receptor (VDR) (AID 2283022; active means hit-call score of the fitted dose curve at least 0.9, where 1 is the maximum)
How it was run: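 HepG2 cells were transiently transfected with GAL4-UAS reporter units and a chimeric VDR-Gal4 construct, then dosed for 24 hours. Reporter mRNA was quantified by RT-PCR, fluorescent labeling, HpaI digestion and capillary electrophoresis; gain of signal analysed vs DMSO.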

[3] = BSK_3C_SRB: Viability Assessment in the BioMAP Diversity Plus: 3C Assay (AID 2283023); settings: primary human endothelial cells (HUVEC);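 further: fitted both ways against DMSO so a hit may be signal rise or drop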
How it was run: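 Human umbilical vein endothelial cells in the 3C system, treated 24 h. Total protein measured by 0.1% sulforhodamine B staining after 10% TCA fixation, read at 560 nm; bidirectional fit versus DMSO.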

[4] = read-out: Matrix Metallopeptidase 1 (MMP1), MMP1 (gene 4312); test: BSK_BE3C_MMP1: BioMAP Diversity Plus: BE3C Assay for Matrix Metallopeptidase 1 (MMP1) Biomarker Activity (AID 2283024); settings: primary human bronchial epithelial cells; actives raise or lower the signal
How it was run: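 Dose cells, wait 24 h, run MMP1 ELISA; cells are human bronchial epithelial primaries. Both increases and decreases relative to DMSO counted.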

[5] = read-out: Pselectin, SELP (gene 6403); test: BSK_4H_Pselectin: BioMAP Diversity Plus: 4H Assay for Pselectin Biomarker Activity (AID 2283026); settings: primary human endothelial cells (HUVEC); actives raise or lower the signal
How it was run: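 Human vascular endothelium from umbilical vein; P-selectin measured by ELISA at 24 h post-dose, with cytotoxicity checked by sulforhodamine B total-protein staining in parallel cultures (0.1% SRB after 10% TCA fixation, read at 560 nm).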

[6] = BSK_4H_SRB: Viability Assessment in the BioMAP Diversity Plus: 4H Assay (AID 2283027); settings: primary human endothelial cells (HUVEC);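 further: cells exposed to compound for 24 h before staining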;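 on AC50: curves fitted both ways versus DMSO so AC50 may be loss or gain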
How it was run: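 Human umbilical vein endothelial cells, 24 h after chemical dosing; total protein measured by 0.1% sulforhodamine B staining after 10% TCA fixation, read at 560 nm. Bidirectional fitting against DMSO.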

[7] = BSK_BE3C_SRB: Viability Assessment in the BioMAP Diversity Plus: BE3C Assay (AID 2283028); settings: primary human bronchial epithelial cells;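 on AC50: fitted both ways so AC50 may mark signal gain or loss versus DMSO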
How it was run: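 Human bronchial epithelial primary cells in confluent culture, 24 h after chemical dosing; total protein by 0.1% SRB staining after 10% TCA fixation, read at 560 nm. Bidirectional fitting versus DMSO baseline.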

[8] = read-out: Thrombomodulin, THBD (gene 7056); test: BSK_3C_Thrombomodulin: BioMAP Diversity Plus: 3C Assay for Thrombomodulin Biomarker Activity (AID 2283029); settings: primary human endothelial cells (HUVEC); actives raise or lower the signal
How it was run: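 Thrombomodulin ELISA, human primary HUVEC, 24 h post-dose; data fitted in both directions relative to DMSO.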

[9] = read-out: Human Leukocyte Antigen - DR isotype (HLADR), HLA-DRA (gene 3122); test: BSK_BE3C_HLADR: BioMAP Diversity Plus: BE3C Assay for Human Leukocyte Antigen - DR isotype (HLADR) Biomarker Activity (AID 2283032); settings: primary human bronchial epithelial cells; actives raise or lower the signal
How it was run: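 Signal came from an ELISA for HLA-DR in human bronchial epithelial primary cells harvested 24 h after treatment; gain- and loss-of-signal fitting used DMSO controls as reference.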

[10] = read-out: Vascular cell adhesion molecule 1 (VCAM1), VCAM1 (gene 7412); test: BSK_4H_VCAM1: BioMAP Diversity Plus: 4H Assay for Vascular cell adhesion molecule 1 (VCAM1) Biomarker Activity (AID 2283033); settings: primary human endothelial cells (HUVEC); actives raise or lower the signal
How it was run: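 Endpoint derived from bidirectional fitting against DMSO controls of VCAM-1 ELISA signal in umbilical vein endothelial cells sampled at 24 h following treatment.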

[11] = read-out: Interferon-gamma inducible Protein 10 (IP10), CXCL10 (gene 3627); test: BSK_BE3C_IP10: BioMAP Diversity Plus: BE3C Assay for Interferon-gamma inducible Protein 10 (IP10) Biomarker Activity (AID 2283034); settings: primary human bronchial epithelial cells; actives raise or lower the signal
How it was run: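 Using primary human bronchial epithelial cultures, the assay captures IP-10 by ELISA one day (24 h) after exposure. Parallel SRB staining of total protein flags overt cytotoxicity. Fits run bidirectionally relative to DMSO.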

[12] = read-out: Monokine induced gamma interferon (MIG), CXCL9 (gene 4283); test: BSK_BE3C_MIG: BioMAP Diversity Plus: BE3C Assay for Monokine induced gamma interferon (MIG) Biomarker Activity (AID 2283035); settings: primary human bronchial epithelial cells; actives raise or lower the signal;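 further: MIG protein measured by ELISA in BE3C cultures after 24 h of dosing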
How it was run: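 Primary human bronchial epithelial cells treated for 24 h; MIG levels measured by ELISA, fitted bidirectionally versus DMSO. Parallel SRB total-protein staining assessed cytotoxicity.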

[13] = read-out: Plasminogen activator inhibitor-1 (PAI1), SERPINE1 (gene 5054); test: BSK_BE3C_PAI1: BioMAP Diversity Plus: BE3C Assay for Plasminogen activator inhibitor-1 (PAI1) Biomarker Activity (AID 2283037); settings: primary human bronchial epithelial cells; actives raise or lower the signal
How it was run: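 PAI-1 biomarker levels in treated human bronchial epithelial cells are determined by ELISA at 24 h. Both increases and decreases relative to DMSO are fitted.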

[14] = read-out: urokinase plasminogen activator (uPA), PLAU (gene 5328); test: BSK_BE3C_uPA: BioMAP Diversity Plus: BE3C Assay for urokinase plasminogen activator (uPA) Biomarker Activity (AID 2283038); settings: primary human bronchial epithelial cells; actives raise or lower the signal
How it was run: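 Primary human bronchial epithelial cells, uPA measured by ELISA 24 h after dosing. Bidirectional change relative to DMSO; cytotoxicity checked in parallel cultures by sulforhodamine B total-protein staining.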

[15] = read-out: Urokinase-type plasminogen activator receptor (uPAR), PLAUR (gene 5329); test: BSK_BE3C_uPAR: BioMAP Diversity Plus: BE3C Assay for Urokinase-type plasminogen activator receptor (uPAR) Biomarker Activity (AID 2283039); settings: primary human bronchial epithelial cells; actives raise or lower the signal
How it was run: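 A uPAR ELISA serves as the readout, taken 24 h after treating primary human bronchial epithelial cells. Responses in either direction are fitted against DMSO, which defines baseline activity.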

[16] = read-out: Interleukin-6 (IL6), IL6 (gene 3569); test: BSK_CASM3C_IL6: BioMAP Diversity Plus: CASM3C Assay for Interleukin-6 (IL6) Biomarker Activity for (AID 2283040); settings: primary human coronary artery smooth muscle cells; actives raise or lower the signal
[17] = BSK_3C_Vis: BioMAP Diversity Plus: 3C Assay for Morphology Visualization (AID 2283025); settings: primary human endothelial cells (HUVEC);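 further: light microscopy image of cell morphology used as background control; fitted both ways so gain or loss versus DMSO counts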
How it was run: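 Endothelial cells from human umbilical vein were treated with test chemicals for 24 h and inspected by light microscopy for changes in cell conformation.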

[18] = read-out: Urokinase-type plasminogen activator receptor (uPAR), PLAUR (gene 5329); test: BSK_4H_uPAR: BioMAP Diversity Plus: 4H Assay for Urokinase-type plasminogen activator receptor (uPAR) Biomarker Activity (AID 2283030); settings: primary human endothelial cells (HUVEC); actives raise or lower the signal
How it was run: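 Human umbilical vein endothelial cells in the 4H system, 24 h after chemical dosing. Cell-surface uPAR measured by ELISA, fitted in both directions versus DMSO; cytotoxicity checked by SRB total protein in parallel cultures.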

[19] = read-out: Vascular endothelial growth factor receptor 2 (Homo sapiens) (UniProt P35968); test: BSK_4H_VEGFRII: BioMAP Diversity Plus: 4H Assay for Vascular endothelial growth factor receptor 2 (VEGFR2) Biomarker Activity (AID 2283031); settings: primary human endothelial cells (HUVEC); actives raise or lower the signal
How it was run: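 Primary human umbilical vein endothelial cells (4H system), 24 h exposure; cell-surface VEGFR2 measured by ELISA. Bidirectional fitting versus DMSO; cytotoxicity checked in parallel by SRB total-protein staining.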

Measured: AC50

Chain of human Vitamin D Receptor (VDR), VDR (gene 7421) (P11473 whole entry, looked up, the tested form may be a part): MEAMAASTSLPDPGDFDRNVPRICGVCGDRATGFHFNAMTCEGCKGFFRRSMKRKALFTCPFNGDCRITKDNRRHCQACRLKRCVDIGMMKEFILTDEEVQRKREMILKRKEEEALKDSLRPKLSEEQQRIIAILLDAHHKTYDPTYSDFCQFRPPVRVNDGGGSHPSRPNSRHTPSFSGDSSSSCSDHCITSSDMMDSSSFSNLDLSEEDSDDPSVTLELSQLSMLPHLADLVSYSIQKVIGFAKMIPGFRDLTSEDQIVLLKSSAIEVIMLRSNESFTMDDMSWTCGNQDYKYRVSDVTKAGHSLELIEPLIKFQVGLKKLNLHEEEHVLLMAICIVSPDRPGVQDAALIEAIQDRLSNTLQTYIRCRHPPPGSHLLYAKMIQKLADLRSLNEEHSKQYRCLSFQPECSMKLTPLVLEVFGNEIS

NCC(F)(F)C(F)(F)C(F)(F)C(F)(F)C(F)(F)C(F)(F)F
not listed: [17] | [18] | [19]
inactive: all other assays above

Cc1cc(O)c(C(C)(C)C)cc1C(C)(C)C
inactive: [2] | [19]
active: [1] 2.73 µM | [3] 3.99 µM | [4] 9.45 µM | [17] 12.5 µM | [5] 5.32 µM | [6] 4.77 µM | [7] 5.9 µM | [8] 4.96 µM | [18] 3.28 µM | [9] 5.31 µM | [10] 4.86 µM | [11] 6.09 µM | [13] 5.28 µM | [14] 5.51 µM | [15] 5.33 µM | [16] 5.61 µM

O=S(=O)(O)CCC(F)(F)C(F)(F)C(F)(F)C(F)(F)C(F)(F)C(F)(F)C(F)(F)C(F)(F)F
inactive: [1] | [3] | [5] | [6] | [7] | [8] | [10] | [12] | [13] | [14] | [15] | [16]
active: [3] 25.6 µM | [4] 11.1 µM and 15.4 µM | [9] 20.4 µM and 25.3 µM | [11] 16.8 µM and 24.1 µM | [13] 8.09 µM

C=CC(=O)OCCC(F)(F)C(F)(F)C(F)(F)C(F)(F)F
not listed: [8] | [10] | [12] | [17] | [19]
inactive: all other assays above

C[Si](Cl)(Cl)CCC(F)(F)C(F)(F)C(F)(F)C(F)(F)C(F)(F)C(F)(F)F
not listed: [8] | [12] | [17] | [18]
inactive: all other assays above

OCC(F)(F)C(F)(F)C(F)(F)CO
not listed: [10] | [17] | [18] | [19]
inactive: all other assays above

C=CC(=O)OCC(F)(F)C(F)(F)C(F)(F)COC(=O)C=C
active: [1] 23.9 µM and 31 µM | [3] 41.1 µM and 40.3 µM | [4] 21.8 µM | [5] 11.2 µM and 8.07 µM | [6] 25 µM and 33.8 µM | [18] 49.9 µM and 758 nM | [9] 34.2 µM and 21.4 µM | [11] 46.7 µM and 35.5 µM | [14] 20.6 µM and 27.4 µM | [15] 30 µM and 22.8 µM | [16] 30 µM and 17 µM
inactive: [4] | [7] | [13]
